# Counter-ions that a name gives are not always drawn.
# What was measured:
# Test in all cases: Euclidean distance of Cell Painting phenotypic profile (signed KS, 77 features) to DMSO centroid (dimensionless distance); 5 or 10 uM (library dependent); higher = stronger phenotypic change vs DMSO (phenoactivity)
# Conditions in all cases: 48 h
# 786-O = system: 786-O
# Outline: (§1)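 Five cancer lines and a healthy fibroblast line received library compounds at 10 or 5 uM (library-dependent, 0.1% DMSO final) for 48 h. Stained cells were imaged confocally at 20X (9 fields/well). Harmony extracted 77 features, each scored as a signed Kolmogorov-Smirnov statistic against same-plate vehicle wells. Profiles were plate-position corrected, correlation-weighted and replicate-averaged at the top dose. Phenoactivity is the Euclidean distance from each profile to the median vehicle profile.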
# A549 = system: A549
# Outline: as §1
# DU145 = system: DU145
# Outline: as §1
# FB = system: FB
# Outline: as §1
# HEPG2 = system: HEPG2
# Outline: as §1
# OVCAR4 = system: OVCAR4
# Outline: as §1
Structure (SMILES),Euclidean distance (786-O),Euclidean distance (A549),Euclidean distance (DU145),Euclidean distance (FB),Euclidean distance (HEPG2),Euclidean distance (OVCAR4)
CCN(Cc1ccncc1)C(=O)C(CO)c1ccccc1 (configuration not stated) [Tropicamide],1.11,1.27,1.8,1.01,0.684,1.3
CC1(C)S[C@@H]2[C@H](NC(=O)[C@H](N)c3ccc(O)cc3)C(=O)N2[C@H]1C(=O)O [Amoxicillin],1.02,1.01,0.78,0.837,0.318,1.22
Clc1ccc(CCC(Cn2ccnc2)Sc2c(Cl)cccc2Cl)cc1 (configuration not stated) [Butoconazole],1.21,0.956,1.06,1.04,1.4,1.31
Cc1c(Cc2ccc3ccccc3n2)c2cc(F)ccc2n1CC(=O)O,1.27,1.14,0.888,1.16,2.13,1.52
CCC(=O)OCC(=O)[C@@]1(OC(=O)CC)[C@@H](C)C[C@H]2[C@@H]3CCC4=CC(=O)C=C[C@]4(C)[C@@]3(F)[C@@H](O)C[C@@]21C [Betamethasone Dipropionate],1.67,2.06,2.69,2.18,0.697,1.59
COc1ccc(-c2cc(=O)c3c(O)cc(O[C@@H]4O[C@H](CO[C@@H]5O[C@@H](C)[C@H](O)[C@@H](O)[C@H]5O)[C@@H](O)[C@H](O)[C@H]4O)cc3o2)cc1O [Diosmin],0.665,0.621,1.01,0.778,0.671,0.702
CC(C)(CO)[C@@H](O)C(=O)NCCC(=O)NCCSSCCNC(=O)CCNC(=O)[C@H](O)C(C)(C)CO [D-Pantethine],1.1,1.2,0.679,1,0.969,1.35
Cc1cccc(N(C)C(=S)Oc2ccc3ccccc3c2)c1 [Tolnaftate],1.29,0.815,1.01,0.908,1.96,1.36
CSc1nc2cc(Cl)c(Oc3cccc(Cl)c3Cl)cc2[nH]1 [Triclabendazole],1.55,0.638,1.65,1.07,1.43,0.772
Oc1ccc([C@H]2COc3cc(O)ccc3C2)cc1 [Equol],1.09,1.52,1.04,1.35,0.768,1.72
Oc1cccc(-c2nc(N3CCOCC3)c3oc4ncccc4c3n2)c1,1.25,3.67,1.5,2.89,0.936,2.62
CC(=O)O[C@@H]1CC[C@@]2(C)[C@@H](CC[C@]3(C)[C@@H]2C(=O)C=C2[C@@H]4[C@@H](C)[C@H](C)CC[C@]4(C)CC[C@]23C)[C@@]1(C)C(=O)O,0.752,0.999,1.02,0.939,0.732,0.773
CCNC(=O)[C@H]1O[C@@H](n2cnc3c(N)nc(NCCc4ccc(CCC(=O)O)cc4)nc32)[C@H](O)[C@@H]1O,0.618,0.662,0.916,0.846,0.636,0.752
C[C@H](NC(=O)Cc1cc(F)cc(F)c1)C(=O)N[C@H](C(=O)OC(C)(C)C)c1ccccc1,1.92,1.48,1.11,0.913,1.57,1.26
c1cc(CN2CCCNCCNCCCNCC2)ccc1CN1CCCNCCNCCCNCC1 [Plerixafor 8HCl (AMD3100 8HCl)],1.37,1.38,0.691,1.5,0.69,1.7
NC(=O)N[C@@H](CCC(=O)O)C(=O)O [Carglumic Acid],1.22,0.653,0.949,1.06,0.389,0.68
CO/N=C(\C(=O)N[C@@H]1C(=O)N2C(C(=O)O)=CCS[C@H]12)c1csc(N)n1 [Ceftizoxime sodium],0.557,0.807,1.33,1.07,0.578,0.958
CC(=O)NO [Acetohydroxamic acid],1.37,1.28,0.954,1.17,0.648,0.776
CC(=O)Oc1cc(C(C)C)c(OCCN(C)C)cc1C [Moxisylyte hydrochloride],0.394,0.612,1.83,1.12,0.369,0.608
COc1ccc2c3c1O[C@H]1C[C@@H](O)C=C[C@@]31CCN(C)C2 [Galanthamine],0.802,1.14,0.605,0.959,0.423,0.852
CCCNc1nc(Nc2ccc(C#N)cc2)ncc1C#CCCCNC(=O)[C@H](C)N(C)C(=O)/C=C/CN(C)C,6.39,4.68,5.29,5.42,5,5.67
CN(C)CCCN1c2ccccc2Sc2ccc(Cl)cc21 [Chlorpromazine],1.47,1.98,1.56,2.21,2.01,1.04
C[C@H]1O[C@@H](Oc2c(-c3cc(O)c(O)c(O)c3)oc3cc(O)cc(O)c3c2=O)[C@@H](O)[C@@H](O)[C@@H]1O [Myricitrin],1.28,0.726,1.03,1.54,0.535,0.952
CC(C)NCC(O)COc1cccc2ccccc12 (configuration not stated) [Propranolol HCl],1.23,0.818,0.949,0.645,0.798,1.01

Structure (SMILES),Euclidean distance (786-O),Euclidean distance (A549),Euclidean distance (DU145),Euclidean distance (FB),Euclidean distance (HEPG2),Euclidean distance (OVCAR4)
Cl.NCCCC[C@H](N)C(=O)O [L-Lysine hydrochloride],0.954,1.04,0.836,0.872,1.27,0.646
OCC1=C[C@@H](O)[C@@H]2C=CO[C@@H](O[C@@H]3O[C@H](CO)[C@@H](O)[C@H](O)[C@H]3O)[C@H]12 [Aucubin],0.893,0.414,2.53,0.949,0.503,1.5
CCC(=O)O[C@]1(C(=O)SCF)[C@H](C)C[C@H]2[C@@H]3C[C@H](F)C4=CC(=O)C=C[C@]4(C)[C@@]3(F)[C@@H](O)C[C@@]21C [Fluticasone propionate],1.77,2.26,2.6,1.83,0.813,1.61
CCN1CCCC1CNC(=O)c1cc(S(=O)(=O)CC)c(N)cc1OC (configuration not stated) [Amisulpride],1.04,0.717,1.15,1.07,0.566,1.01
CCOC(=O)OC(C)OC1=C(C(=O)Nc2ccccn2)N(C)S(=O)(=O)c2ccccc21 (configuration not stated) [Ampiroxicam],1.26,1.35,0.928,0.606,0.41,1.47
COc1c(N2CCNC(C)C2)c(F)cc2c(=O)c(C(=O)O)cn(C3CC3)c12 (configuration not stated) [Gatifloxacin],0.648,0.598,0.774,0.851,0.876,1.07
O=c1cc(N2CCOCC2)oc2c1ccc1ccccc12,0.913,1.57,1.41,3.23,1.42,4.01
CCn1cc(C(=O)O)c(=O)c2cc(F)c(N3CCNCC3)nc21 [Enoxacin Sesquihydrate],1.35,1.38,0.79,0.738,0.516,1.19
Cc1cn([C@H]2C=C[C@@H](CO)O2)c(=O)[nH]c1=O [Stavudine (d4T)],1.64,1.46,0.564,0.969,0.716,1.06
CS(=O)(=O)c1ccc([C@@H](O)[C@@H](CF)NC(=O)C(Cl)Cl)cc1 [Florfenicol],1.1,0.738,0.807,1.12,0.739,0.76
Cc1cccc(CN2CCN(C(c3ccccc3)c3ccc(Cl)cc3)CC2)c1 (configuration not stated) [Meclizine 2HCl],1.66,1.27,0.732,1.06,0.511,1.51
CC(O)c1cc(C(=O)N[C@@H](C)Cn2ccc(-c3ccc(C#N)c(Cl)c3)n2)n[nH]1 (some centres not stated) [Darolutamide (ODM-201)],0.846,0.505,1.04,1.05,0.543,0.668
CCCCCCCCCCCCC[N+](C)(C)Cc1ccccc1 [Benzalkonium chloride],2.54,2.29,2.89,1.54,2.12,2.53
O=C(/C=C\n1cnc(-c2cc(C(F)(F)F)cc(C(F)(F)F)c2)n1)NNc1cnccn1,2.36,3.91,2.72,3.85,2.34,3.83
Cc1cc(Cn2cnc3c2CC(C(=O)O)N(C(=O)C(c2ccccc2)c2ccccc2)C3)ccc1N(C)C (configuration not stated),0.67,1.03,1.03,1.08,0.529,0.828
COCCCOc1ccnc(C[S+]([O-])c2nc3ccccc3[nH]2)c1C (configuration not stated) [Rebeprazole sodium],0.719,0.641,0.763,1.22,1.54,0.777
Cc1ccc(O)c([C@H](CCN(C(C)C)C(C)C)c2ccccc2)c1 [Tolterodine tartrate],1.87,0.728,0.897,1.13,1.19,1.58
CO[C@H]1CC[C@H](N2C(=O)CNc3ncc(-c4ccc(C(C)(C)O)nc4)nc32)CC1,3.2,3.38,2.56,3.76,2.34,3
C[N+](C)(C)CCO.O=C([O-])C(O)C(O)C(=O)O (configuration not stated) [Choline bitartrate],1.35,1.24,0.973,1.15,0.96,1.37
COc1cc2nccc(Oc3ccc(NC(=O)NC4CC4)c(Cl)c3)c2cc1C(N)=O [lenvatinib Mesylate],1.2,1.1,1.71,3.39,0.829,2.16
CC(=O)CC/C=C(\C)CC/C=C(\C)CC/C=C(\C)CCC=C(C)C [Teprenone],1.06,0.693,0.749,1.12,1.1,1.23
CNC(=O)c1ccc(N2C(=S)N(c3ccc(C#N)c(C(F)(F)F)c3)C(=O)C2(C)C)cc1F [Enzalutamide (MDV3100)],0.957,1.37,1.2,1.38,0.965,1.18
Cc1c(CN2CCN(C(=O)[C@H](C)O)CC2)sc2c(N3CCOCC3)nc(-c3cnc(N)nc3)nc12,4.15,2.91,1.8,4.11,3.04,3.09

# Source: the supplement of paper PMC10127200
